Assay results published in PubChem BioAssay (Tox21).
Values joined by “and” are separate entries in the source; they are usually repeats but may differ in a detail not shown here. Equal entries are not always repeated. Inconclusive results are not listed. A number with no mark means an inactive call. Active and inactive are the calls of the source. Calls come from the whole dose curve; as a rule, active = well fitted cell-killing curve with a large enough effect in the repeat runs; inconclusive = weak or mixed curves, or effect the other way; inactive = flat fitted curve, though single readings scatter.

Experiment: qHTS assay to identify small molecule antagonists of the androgen receptor (AR) signaling pathway using the MDA cell line - cell viability counter screen (AID 743041; note: nearly all actives have a fitted effect of over 45% in size)
Settings: MDA-kb2 viability, CellTiter-Fluor, 16 h, cells co-treated with R1881 androgen agonist; series mostly up to 70.3 µM; viability change, negative = cytotoxic: at the top concentration
From the text: National Center for Advancing Translational Sciences [NCATS]
NIH Chemical Genomics Center [NCGC]
U.S. Environmental Protection Agency [EPA]
National Institutes of Environmental Health Sciences [NIEHS]
National Toxicology Program [NTP]
U.S. Food and Drug Administration [FDA]
Androgen receptor (AR), a nuclear hormone receptor, plays a critical role in AR-dependent prostate cancer and other androgen related diseases. Endocrine disrupting chemicals (EDCs) and their interactions with steroid hormone receptors like AR may cause disruption of normal endocrine function as well as interfere with metabolic homeostasis, reproduction, developmental and behavioral functions. To identify the compounds that inhibit AR signaling, MDA-kb2 AR-luc cell line (from ATCC, deposited by Wilson et al.) was used to screen the Tox21 10K compound library. MDA-kb2 AR-luc cell line is human breast carcinoma cell line that was stably transfected with a luciferase reporter gene under control of the MMTV promoter containing response elements for both androgen receptor (AR) and glucocorticoid receptor (GR). The cytotoxicity of the Tox21 compound library against the MDA-kb2 AR-luc cell line was tested in parallel by measuring the cell viability using CellTiter-Fluor assay (Promega, Madison, WI) in the same wells.
Tox21 Assay Protocol Summary:
MDA-kb2 AR-luc cells were dispensed at 3,000 cells/4 uL/well of culture medium into white wall/solid-bottom 1536-well plates using a Multidrop Combi (ThermoFisher Scientific, Waltham, MA) dispenser. After the assay plates were incubated at a 37C and 0% CO2 for 5 hr, 23 nL of compounds dissolved in DMSO, positive controls or DMSO only was transferred to the assay plate by a Pintool station (Kalypsys, San Diego, CA), followed by addition of 1 uL of agonist (R1881) in culture medium using a Bioraptr Flying Reagent Dispenser (FRD) workstation (Beckman Coulter, Indianapolis, IN, USA). The plates were incubated at a 37C and 0% CO2 for 16 h. After 15.5 h incubation, 1uL of CellTiter-Fluor reagent (Promega) was added using a Bioraptr FRD to each plate for measuring cytotoxicity. The fluorescence intensity was quantified on a ViewLux plate reader (PerkinElmer, Shelton, CT) following 30 min incubation at 37C and 0% CO2.
% is set by controls: 0 for no effect and ±100 for the full control effect; potency is the fitted concentration of half-maximal effect.

Compound | viability change, negative = cytotoxic | Potency
CCCCCCCCCCCCCCC[C@H](O)[C@@H](N)CO | 2.14% | 
CCCCOC(=O)CCS | 4.11% | 
CCC(Cc1ccccc1)(C(=O)c1ccc(N2CCOCC2)cc1)N(C)C (stereo not given) | -1.74% | 
O=S(=O)(c1ccccc1)c1ccc(Cl)cc1 | 22.1% | 
CN1C(=O)CC(C)(c2ccccc2)C1=O (stereo not given) | -4.32% | 
COCCOC | -3.12% | 
CC(C)C(OC(=O)c1ccccc1)C(C)(C)COC(=O)c1ccccc1 (stereo not given) | 1.25% | 
Cc1cc(O)c(C(C)C)cc1Cl |  | inactive
O=C(CCCCCCCCC#CI)Oc1ccccc1 | -1.29% | 
Fc1c(F)c(F)c(Br)c(F)c1F | -4.26% | 
CCCCCCCCCOC(C)=O | 0.599% | 
NC(=O)Nc1ccc(Cl)c(Cl)c1 | -2.65% | 
CC(=O)Nc1ccccc1C | 1.23% [at 95 µM] | 
O=C(CCCN1CCN(c2ccc(F)cc2)CC1)NC1c2ccccc2CSc2ccccc21 (stereo not given) | -18.3% | 
COC(=O)CC(=O)C(C)(C)C | -2.9% | 
C[Si]1(C)O[Si](C)(C)O[Si](C)(C)O1 | 3.95% | 
CC(C)(C)C(=O)C(Oc1ccc(Cl)cc1)n1ccnc1 (stereo not given) | -0.28% | 
O=C(O)c1snc(Cl)c1Cl | -6.97% | 
CC(=O)[C@H]1CC[C@H]2[C@@H]3C[C@H](C)C4=CC(=O)CC[C@]4(C)[C@H]3[C@@H](O)C[C@]12C | 1.05% [at 32.5 µM] | 
CC1(C)O[C@@H]2C[C@H]3[C@@H]4CCC5=CC(=O)C=C[C@]5(C)[C@H]4[C@@H](O)C[C@]3(C)[C@]2(C(=O)CO)O1 | -11.3% | 

Compound | viability change, negative = cytotoxic | Potency
ON(Cc1ccccc1)Cc1ccccc1 | -3.26% | 
CSc1ccc(Oc2ccc(S(N)(=O)=O)cc2CN(C)C)cc1C | -2.78% | 
CC(C)(C)CC(C)(C)c1ccc(OCCO)cc1 |  | 27.8 µM (active) and 48.3 µM (active)
CO/N=C1\CN(c2nc3c(cc2F)c(=O)c(C(=O)O)cn3C2CC2)CC1CN (stereo not given) | -10.4% | 
O=C(Nc1ccccc1)Nc1ccccc1 | -3.32% [at 95 µM] | 
C[N+](C)(C)CCOC(N)=O | 4.62% | 
CC[C@@H]([C@H](C)O)n1ncn(-c2ccc(N3CCN(c4ccc(OC[C@@H]5CO[C@@](Cn6cncn6)(c6ccc(F)cc6F)C5)cc4)CC3)cc2)c1=O | 0% | 
CC1=CC(=O)CC(C)(C)C1(O)/C=C/C(C)=C\C(=O)O (stereo not given) | 1.43% | 
CCNC(=O)N1CCN(CCCC(c2ccc(F)cc2)c2ccc(F)cc2)CC1 |  | 26.6 µM (active)
CCCCCCCCCCCCCCCCBr | 5.44% [at 32.5 µM] | 
CCCCCCCC/C=C\CCCCCCCC(=O)OC(CO)CO | 1.07% | 
Cc1nc2ccccc2s1 | 2.7% [at 95 µM] | 
[O]=[Bi] | -2.29% [at 8.47 µM] | 
CN1CCCN=C1/C=C/c1cccs1 | -3.23% | 
CCCCCCOC(=O)C(C)C | 2.12% | 
CCC(C(=O)OCCN(CC)CC)c1ccccc1 (stereo not given) | 4.53% | 
Nc1ccc(C(=O)OCCCOC(=O)c2ccc(N)cc2)cc1 | 16.8% | 
CC1CC(=O)NN=C1c1ccc(NCC(C)(C)NCC(O)COc2cc(Cl)ccc2C#N)cc1 (stereo not given) | -4.82% | 
CC[C@H](NC(=O)c1cc(F)ccc1NS(=O)(=O)c1cccc2cccnc12)c1ccccc1 | -30.7% | 
CCn1cc(C(=O)O)c(=O)c2cc(F)c(N3CCNCC3)nc21 | 0.635% [at 32.5 µM] | 
